Data on eight molecules can be found in PubChem BioAssay.

Calls of active or inactive are those of the source.

Assay [1] deals with Plasmodium falciparum Sir2 (PF13_0152, Sir2A). The assay can be described thus: Plasmodium falciparum Sir2A binding compounds – biochemical, small-molecule microarray, 635 nm fluorescence, primary screen (AID 1098).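 Note: score merges spot fluorescence intensity with its signal-to-noise ratio.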 The note with it: fluorescence 635 nm, higher = more signal.
Assay [2] can be described thus: probe aDKK1 binding to arrayed compounds – biochemical, biotinylated probe, 635/667 nm fluorescence, primary screen (AID 1099).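 Note: score merges 667nm spot fluorescence with signal to noise across triplicate slides.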 The note with it: small-molecule microarray, higher = more signal.
A short description of assay [3]: probe aCHRDL2 binding to arrayed compounds – biochemical, biotinylated probe, 635/667 nm fluorescence, primary screen (AID 1100). As to conditions: small-molecule microarray, higher = more signal.
Assay [4] is described as follows: change in splice reporter luminescence, either direction, cell-based, HEK293, spliceosome inhibition project, primary screen (AID 1101).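 Note: HEK293 cells carrying a splicing-competent luciferase reporter gene; test concentration not given here.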 As to conditions: HEK293 splicing luciferase reporter, 24 h, higher = more signal, called active from +8 up or from −8 down.
Assay [5] has as its target Fibroblast growth factor 10 (Homo sapiens) (UniProt O15520). The assay can be described thus: compounds binding fibroblast growth factor 10 – biochemical, small-molecule microarray, 635 nm fluorescence, primary screen (AID 1102). The note with it: FGF10 binding, fluorescence 635 nm, higher = more signal.
The subject of assay [6] is glycogen synthase kinase-3 (GSK3A per assay name; protocol says GSK3B). The assay can be described thus: compounds binding glycogen synthase kinase-3 – biochemical, small-molecule microarray, 635 nm fluorescence, GSK3A, primary screen (AID 1103). Note: the record names both GSK3A and GSK3B. As to conditions: fluorescence 635 nm, higher = more signal.
The target of assay [7] is Epidermal growth factor receptor (Homo sapiens) (UniProt P00533). Put plainly: compounds binding epidermal growth factor receptor – biochemical, small-molecule microarray, 635 nm fluorescence, primary screen (AID 1104).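 Note: score merges 667 nm emission intensity with spot signal to noise over triplicate slides.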 As to conditions: EGFR binding, higher = more signal.
In assay [8] the target is Follistatin-related protein 3 (Homo sapiens) (UniProt O95633). The assay can be described thus: compounds binding follistatin-related protein 3 – biochemical, small-molecule microarray, 635 nm fluorescence, primary screen (AID 1105).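 Note: score merges emission near 667 nm and signal to noise per printed spot across three slides.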 As to conditions: FSTL3 binding, higher = more signal.
The target of assay [9] is Dickkopf-related protein 1 (Homo sapiens) (UniProt O94907). The assay can be described thus: small molecules binding DKK1 protein – biochemical, small-molecule microarray, 635 nm fluorescence scan, primary screen (AID 1106).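 Note: score merges emission near 667 nm with signal to noise over three replicate slides.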 The note with it: higher = more signal.
The test system of assay [10] is Inhibin beta A chain (activin A). The assay can be described thus: small molecules binding activin A – biochemical, small-molecule microarray, 635 nm fluorescence scan, primary screen (AID 1107).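 Note: mouse activin A protein probed at 4.33 µg/mL on printed slides; score merges bound-protein fluorescence near 667 nm with spot signal-to-noise.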 As to conditions: INHBA, higher = more signal.
Assay [11] deals with Human papillomavirus type 1a protein E7 (residues 44-93). Put plainly: small molecules binding HPV E7 44-93 – biochemical, small-molecule microarray, residues 44-93, 635 nm fluorescence, primary screen (AID 1108).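 Note: E7 fragment applied at 1 µg/mL in TBST for 1 h at 4 C; score combines spot fluorescence with its signal to noise ratio.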 The note with it: fluorescence 635 nm, higher = more signal.
Assay [12] in a line: hepatitis C replication reporter changes, two-sided – Huh7 cells, luciferase reporter, HCV replication inhibitor project, primary screen (AID 1109).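 Note: huh7 hepatoma cells harbouring a luciferase neomycin HCV replicon reporter; luciferase luminescence as measure of HCV replicon replication; test concentration not given here.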 As to conditions: Huh7 HCV replicon luciferase reporter, 48 h; higher = more signal. A general note: A reporter such as luciferase makes a cellular process visible.
The target of assay [13] is Left-right determination factor 2 (Homo sapiens) (UniProt O00292). The assay can be described thus: small molecules binding LEFTY2 protein – biochemical, small-molecule microarray, 635 nm fluorescence scan, primary screen (AID 1110). The note with it: higher = more signal.
Assay [14] deals with Calmodulin-1 (Homo sapiens) (UniProt P0DP23). The assay can be described thus: small molecules binding calmodulin-1 with EGTA – biochemical, small-molecule microarray, Cy5-labelled CALM1, profiling panel (AID 1111).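 Note: labelled calmodulin applied in Tris saline Tween buffer holding calcium plus EGTA and DTT.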 The note with it: Cy5-CALM1 binding fluorescence, higher = more signal.
For assay [15] the target is unchanged. The assay can be described thus: small molecules binding Ca-loaded calmodulin-1 – biochemical, small-molecule microarray, Cy5-labelled CALM1, plus calcium, artefact control for SMM control-protein annotation, profiling panel (AID 1112).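 Note: score merges spot fluorescence with signal to noise from triplicate slides.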 The note with it: Cy5-CALM1 binding fluorescence, higher = more signal.
Assay [16] can be described thus: probe aWnt5a binding to arrayed compounds – biochemical, biotinylated probe, 635/667 nm fluorescence, primary screen (AID 1113).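 Note: score merges 667 nm fluorescence intensity with signal-to-noise per printed feature.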 As to conditions: small-molecule microarray, higher = more signal.
Assay [17] in a line: probe aShh binding to arrayed compounds – biochemical, biotinylated probe, 635/667 nm fluorescence, primary screen (AID 1114).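 Note: probe is biotin-labelled aShh protein from a stem cell growth factor screen; measures binding of labelled protein to compounds printed on the slide; score merges feature fluorescence at 667 nm with signal-to-noise.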 The note with it: small-molecule microarray, higher = more signal.
Assay [18] can be described thus: probe aNog binding to arrayed compounds – biochemical, biotinylated probe, 635/667 nm fluorescence, primary screen (AID 1115).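 Note: probe is biotinylated aNog protein used at 0.15 µg/mL for 1 h at 4 C; z-score combines 667 nm fluorescence of each spot with its signal to noise.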 As to conditions: small-molecule microarray, higher = more signal.
The target in assay [19] is Torsin-1A-interacting protein 1 (Homo sapiens) (UniProt Q5JTV8). Put plainly: compound microarray binding of lysate hLAP1 – cell lysate, small-molecule microarray, COS7 lysate, 635/667 nm fluorescence, primary screen (AID 1116). The note with it: 635 nm fluorescence, higher = more signal.
The target in assay [20] is Alpha-bungarotoxin (Bungarus multicinctus) (UniProt P60615). Put plainly: compounds binding labelled alpha-BTX control protein – biochemical, small-molecule microarray, Alexa647 label, 635/667 nm fluorescence, artefact control for SMM control protein annotation, profiling panel (AID 1117). The note with it: alpha-BTX-A647 binding fluorescence, higher = more signal.
Alpha-bungarotoxin (Bungarus multicinctus), sequence (P60615 whole entry, looked up): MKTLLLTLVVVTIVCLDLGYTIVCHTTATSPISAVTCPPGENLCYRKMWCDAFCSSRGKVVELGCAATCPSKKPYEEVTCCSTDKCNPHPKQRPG

Left-right determination factor 2 (Homo sapiens), sequence (O00292 whole entry, looked up): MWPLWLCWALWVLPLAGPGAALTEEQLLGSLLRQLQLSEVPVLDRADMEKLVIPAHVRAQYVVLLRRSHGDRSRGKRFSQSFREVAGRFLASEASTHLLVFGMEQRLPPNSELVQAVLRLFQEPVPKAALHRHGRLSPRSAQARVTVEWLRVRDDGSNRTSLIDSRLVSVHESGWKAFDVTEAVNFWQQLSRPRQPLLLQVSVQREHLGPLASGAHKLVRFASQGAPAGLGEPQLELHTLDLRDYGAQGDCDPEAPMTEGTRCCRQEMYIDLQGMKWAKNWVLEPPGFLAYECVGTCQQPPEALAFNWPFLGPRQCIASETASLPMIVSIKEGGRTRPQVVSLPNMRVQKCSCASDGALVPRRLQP
Dickkopf-related protein 1 (Homo sapiens), sequence (O94907 whole entry, looked up): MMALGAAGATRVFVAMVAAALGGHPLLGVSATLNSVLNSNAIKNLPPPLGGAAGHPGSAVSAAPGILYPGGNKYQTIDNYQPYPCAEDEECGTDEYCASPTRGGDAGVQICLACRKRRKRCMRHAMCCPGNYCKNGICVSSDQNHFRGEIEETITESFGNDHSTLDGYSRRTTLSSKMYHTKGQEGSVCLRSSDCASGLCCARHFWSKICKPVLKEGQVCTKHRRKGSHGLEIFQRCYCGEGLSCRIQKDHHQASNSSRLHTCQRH
Torsin-1A-interacting protein 1 (Homo sapiens), sequence (Q5JTV8 whole entry, looked up): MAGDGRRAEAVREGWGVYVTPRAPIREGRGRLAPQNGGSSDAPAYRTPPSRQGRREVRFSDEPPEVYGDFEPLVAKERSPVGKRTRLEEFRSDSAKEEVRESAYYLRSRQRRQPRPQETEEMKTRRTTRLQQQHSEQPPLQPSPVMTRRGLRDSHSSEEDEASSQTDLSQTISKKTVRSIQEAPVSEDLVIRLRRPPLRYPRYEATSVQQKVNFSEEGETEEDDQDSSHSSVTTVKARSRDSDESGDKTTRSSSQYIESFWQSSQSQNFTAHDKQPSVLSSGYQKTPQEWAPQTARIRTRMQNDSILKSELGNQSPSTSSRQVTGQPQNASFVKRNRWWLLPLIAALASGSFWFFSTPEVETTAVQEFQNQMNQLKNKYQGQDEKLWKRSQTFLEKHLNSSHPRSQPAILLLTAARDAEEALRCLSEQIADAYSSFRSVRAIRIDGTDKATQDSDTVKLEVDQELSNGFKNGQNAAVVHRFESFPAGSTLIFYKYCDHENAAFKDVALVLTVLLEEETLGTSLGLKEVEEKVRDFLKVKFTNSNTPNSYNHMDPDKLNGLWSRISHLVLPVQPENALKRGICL
Epidermal growth factor receptor (Homo sapiens), sequence (P00533 whole entry, looked up): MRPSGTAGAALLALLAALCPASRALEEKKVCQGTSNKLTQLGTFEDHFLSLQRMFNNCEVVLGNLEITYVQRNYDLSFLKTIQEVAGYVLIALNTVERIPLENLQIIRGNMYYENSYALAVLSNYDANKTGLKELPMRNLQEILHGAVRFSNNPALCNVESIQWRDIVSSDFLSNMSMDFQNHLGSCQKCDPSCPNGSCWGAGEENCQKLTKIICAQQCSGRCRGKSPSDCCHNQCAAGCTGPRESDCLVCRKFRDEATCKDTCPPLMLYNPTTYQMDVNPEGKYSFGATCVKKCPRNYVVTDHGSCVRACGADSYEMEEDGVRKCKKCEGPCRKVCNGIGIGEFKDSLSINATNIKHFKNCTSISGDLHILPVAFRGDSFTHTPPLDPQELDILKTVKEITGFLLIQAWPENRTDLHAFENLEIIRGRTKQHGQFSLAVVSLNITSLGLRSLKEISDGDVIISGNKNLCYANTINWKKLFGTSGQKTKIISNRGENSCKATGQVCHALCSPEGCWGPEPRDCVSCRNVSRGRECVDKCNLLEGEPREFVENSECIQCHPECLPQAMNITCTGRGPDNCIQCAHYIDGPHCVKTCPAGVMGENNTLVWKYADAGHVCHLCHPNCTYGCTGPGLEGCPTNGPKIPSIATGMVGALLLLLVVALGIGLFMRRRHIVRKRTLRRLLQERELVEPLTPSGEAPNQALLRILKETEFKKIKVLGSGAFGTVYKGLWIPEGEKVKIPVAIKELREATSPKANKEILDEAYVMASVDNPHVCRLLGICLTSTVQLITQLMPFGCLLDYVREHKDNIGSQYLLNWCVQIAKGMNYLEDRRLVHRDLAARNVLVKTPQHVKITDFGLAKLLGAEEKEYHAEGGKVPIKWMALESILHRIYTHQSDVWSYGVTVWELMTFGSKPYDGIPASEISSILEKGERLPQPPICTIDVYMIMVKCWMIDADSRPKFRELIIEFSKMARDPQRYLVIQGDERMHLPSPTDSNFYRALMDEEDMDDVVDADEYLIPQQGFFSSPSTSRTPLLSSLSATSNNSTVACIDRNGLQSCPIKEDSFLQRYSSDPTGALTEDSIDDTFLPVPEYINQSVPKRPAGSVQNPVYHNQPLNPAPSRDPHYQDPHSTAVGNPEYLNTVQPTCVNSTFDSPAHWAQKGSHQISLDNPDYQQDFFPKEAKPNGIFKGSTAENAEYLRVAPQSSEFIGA
Follistatin-related protein 3 (Homo sapiens), sequence (O95633 whole entry, looked up): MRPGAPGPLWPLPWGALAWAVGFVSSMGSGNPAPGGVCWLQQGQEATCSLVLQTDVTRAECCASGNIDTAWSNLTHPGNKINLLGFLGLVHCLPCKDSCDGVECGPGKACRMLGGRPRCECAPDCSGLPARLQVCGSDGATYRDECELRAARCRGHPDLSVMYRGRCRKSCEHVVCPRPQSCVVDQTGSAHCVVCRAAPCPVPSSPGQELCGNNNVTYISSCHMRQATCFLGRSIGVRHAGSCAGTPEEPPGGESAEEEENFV
Fibroblast growth factor 10 (Homo sapiens), sequence (O15520 whole entry, looked up): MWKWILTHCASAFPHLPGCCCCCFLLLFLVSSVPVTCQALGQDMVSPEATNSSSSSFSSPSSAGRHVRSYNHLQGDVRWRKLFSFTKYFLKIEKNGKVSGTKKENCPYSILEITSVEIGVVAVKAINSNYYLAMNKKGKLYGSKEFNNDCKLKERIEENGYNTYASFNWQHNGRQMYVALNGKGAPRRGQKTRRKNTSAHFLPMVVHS

As for `C=CC[C@@]1(C(=O)O)N=C(c2ccc(OCCCO)cc2)O[C@@H]1c1ccccc1N=[N+]=[N-]`, the composite z-score is 1.48 in assay [1]; 1.08 in assay [2]; 1.2 in assay [3]; 0.291 in assay [5]; 0.658 in [6]; -0.107 in [7]. The composite z-score in [8] is 0.316; in [9], -0.227; in [10] it was 1.46; in assay [11], 0.411; in assay [13], 0.294; in assay [14] it was 1.39. Moreover, the composite z-score in assay [15] is 0.341; in [16], -0.0236; in assay [17], -0.181; in assay [18], 1.24; in assay [19] it was 1.02; in assay [20] it was 1.77. In addition, the figures for the z-score in assay [4] and in assay [12] were 0.0828 (inactive) and 1.03, respectively.

With `O=C1O[C@H](c2ccccc2)[C@H](c2ccccc2)N2[C@H]1[C@@H](C(=O)Nc1nc3ccccc3s1)[C@]1(C(=O)Nc3ccccc31)[C@H]2c1ccc(O)cc1`, the composite z-score in assay [1] is 1.57; in assay [2], -0.0334; in [3] it was 0.126; in [5], 0.939; in [6] it was 1.08; in assay [7], 0.598. Further, the composite z-score came out at 1.31 in assay [8]; 1.11 in assay [9]; 0.435 in assay [10]; 1.35 in [11]; 0.684 in [13]; 0.281 in assay [14]. The composite z-score in assay [15] was -0.322; in assay [16], -0.0903; in assay [17] it was -0.138; in assay [18], -0.0272; in assay [19] it was 0.536; in [20] it was 1.27. The z-score in [4] was -0.449 (inactive); in assay [12], -1.35.

For `CCCNC(=O)[C@@H]1c2ccccc2C(=O)N(Cc2ccccc2)[C@H]1c1ccc(CO)cc1`, the composite z-score in [1] was 0.405; in [2], -0.0972; in assay [3], 0.933; in [5], -0.239; in assay [6], 0.0282; in [7], -0.592. Besides, the composite z-score in [8] is -0.637; in assay [9], -0.744; in [10], -0.217; in assay [11] it was 0.656; in [13], -0.595; in assay [14], -0.0977. The composite z-score in assay [15] is -1.35; in [16] it was -0.152; in assay [17] it was -0.138; in [18], -0.216; in [19], 0.142; in assay [20] it was 0.918. The z-score in [4] is 0.0373 (inactive); in [12], -0.481.

With `CCCCC(CC)C(O)C1C=CC2C(=O)N(c3ccccc3)C(=O)C2N1Nc1ccccc1` (stereo not given), the composite z-score in assay [1] was 0.889; in assay [2], 0.674; in [3] it was 0.932; in [5], 0.753; in assay [6] it was 0.0129; in assay [7], -0.456. Besides, the composite z-score was 1.13 in assay [8]; -0.648 in assay [9]; 1.02 in assay [10]; 1.33 in assay [11]; -0.354 in [13]; 1.25 in assay [14]. Moreover, the composite z-score was 0.831 in assay [15]; 0.173 in assay [16]; 0.108 in assay [17]; -0.259 in [18]; 0.886 in assay [19]; 1.1 in assay [20]. In addition, the z-score is -0.901 (inactive) in [4] and -1.71 in assay [12].

As for `CN1C(=O)C2C(C1=O)C1C=C(CCCO)C2C(c2cccs2)N1C` (stereo not given), the composite z-score in [1] was 1.78; in assay [2], -0.722; in assay [3], -0.681; in assay [5], 0.248; in assay [6] it was -0.76; in assay [7] it was -0.106. The composite z-score in [8] was -0.473; in [9], -0.559; in [10], 0.561; in assay [11] it was 0.0537; in [13] it was -0.676; in assay [14] it was 0.203. Further, the composite z-score is 0.451 in [15]; -0.0462 in [16]; 0.469 in assay [17]; -0.395 in assay [18]; -0.646 in assay [19]; -0.513 in assay [20]. In addition, the z-score in assay [4] is -0.0035 (inactive); in [12], -0.999.

As for `O=C(O)[C@@]1(Cc2ccccc2)N=C(c2ccc(OCCCO)cc2)O[C@H]1c1ccccc1`, the composite z-score is 1.03 in assay [1]; 0.116 in assay [2]; 0.614 in assay [3]; 0.252 in assay [5]; -0.11 in assay [6]; -1.02 in assay [7]. For the same molecule, the composite z-score was 0.0206 in assay [8]; -0.872 in assay [9]; 0.779 in assay [10]; 0.843 in assay [11]; -1.13 in [13]; 0.102 in [14]. Further, the composite z-score is 1.07 in assay [15]; -0.0179 in assay [16]; 0.216 in [17]; 0.966 in assay [18]; -0.514 in assay [19]; 1.07 in assay [20]. Also, the figures for the z-score in assay [4] and in assay [12] were -0.674 (inactive) and -0.0284, respectively.

Regarding `C=CC[C@@]1(C(=O)NCC(O)CO)N=C(c2ccc(OCCCO)cc2)O[C@@H]1c1ccccc1N=[N+]=[N-]` (stereo not given in full), the composite z-score in assay [1] is 0.663; in assay [2] it was 0.854; in [3], 1.12; in assay [5], 0.618; in [6], -0.669; in assay [7] it was -0.656. Besides, the composite z-score in [8] was 0.326; in assay [9] it was -0.612; in [10], 1.02; in assay [11], 1.49; in [13], -0.709; in [14], 1.61. In addition, the composite z-score was 0.643 in assay [15]; -0.0846 in assay [16]; 0.0062 in assay [17]; 1.39 in assay [18]; 2.06 in assay [19]; 1.12 in assay [20]. For the same molecule, the z-score in assay [4] is -1.25 (inactive); in assay [12], -0.747.

As to `CCOC(=O)C[C@H]1[C@H](OC(=O)c2ccc(C(=O)c3ccccc3)cc2)[C@@H](NC(=O)C2CCCCC2)c2cc(OCCCO)ccc2N1C(=O)c1ccccc1`, the composite z-score in assay [1] was 0.348; in assay [2] it was -0.0675; in assay [3] it was -0.0333; in [5], 0.398; in [6], 0.628; in assay [7] it was 0.122. The composite z-score in assay [8] was found to be 0.165; in assay [9] it was 0.126; in assay [10], 0.559; in assay [11], 1.34; in assay [13], 0.239; in assay [14], 0.541. The composite z-score in assay [15] was -0.0224; in assay [16], -0.0346; in assay [17], 0.0483; in assay [18] it was -0.158; in assay [19] it was 0.512; in assay [20], 0.745. Further, the figures for the z-score in assay [4] and in assay [12] were 0.062 (inactive) and -2.27, respectively.
